# Test results as given in PubChem BioAssay (NCATS).
# Unmarked numbers belong to inactive results. Inconclusive results are not listed. Entries that show only a call come without a potency. Activity calls are given as the source filed them. Unless noted, the call rests on the fitted dose curve; in most records, active means well fitted curve in the direction sought with a large enough effect; inconclusive means small, poorly fitted or top-dose-only effect, or another doubt; inactive means no such curve, though single readings can be large; an effect the other way counts as inactive or inconclusive.
# What was measured:
# [1] = biological target: Cytochrome P450 1A2 (Homo sapiens) (UniProt P05177); assay: p450-cyp1a2 (AID 410; calls by dose curve; further: potency means the concentration at half of the fitted maximal effect)
# Cytochrome P450 1A2 (Homo sapiens), sequence (P05177 whole entry, looked up): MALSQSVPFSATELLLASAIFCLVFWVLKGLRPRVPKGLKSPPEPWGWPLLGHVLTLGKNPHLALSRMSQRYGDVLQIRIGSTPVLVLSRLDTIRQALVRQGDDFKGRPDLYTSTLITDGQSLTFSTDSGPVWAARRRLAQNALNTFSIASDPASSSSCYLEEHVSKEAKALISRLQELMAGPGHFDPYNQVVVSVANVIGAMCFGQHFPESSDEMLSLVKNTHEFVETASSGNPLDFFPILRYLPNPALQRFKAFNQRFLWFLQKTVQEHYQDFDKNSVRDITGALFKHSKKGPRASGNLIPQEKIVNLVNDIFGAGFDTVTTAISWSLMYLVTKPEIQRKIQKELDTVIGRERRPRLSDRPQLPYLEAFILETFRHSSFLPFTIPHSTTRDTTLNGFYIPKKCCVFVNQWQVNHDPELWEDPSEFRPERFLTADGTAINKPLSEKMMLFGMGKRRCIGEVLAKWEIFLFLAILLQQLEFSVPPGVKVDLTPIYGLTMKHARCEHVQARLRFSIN
# Procedure, shortened: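 Inhibition was calculated relative to 57 uM furafylline (full inhibition). The reaction used human CYP1A2 at 20nM with Luciferin-ME at its Km, 100uM, driven by an NADPH-regenerating system for 60 min at room temperature.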
# [2] = biological target: Mitogen-activated protein kinase 10 (Mus musculus) (UniProt Q61831); assay: JNK3 AlphaScreen Assay (AID 530; active means well fitted curve in either direction with a large enough effect, not every such curve was filed as active;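 further: kinase came from lysate of stimulated human HepG2 cells; signal reports phosphorylation of biotinylated GST-cJun 1-79 at Ser73 with 10 µM ATP; series mostly up to about 57 µM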)
# Procedure, shortened: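 Room-temperature AlphaScreen kinase assay; pre-activated HepG2 lysate as JNK3 source, biotin-GST-cJun(1-79) substrate, 10 uM ATP, compound 15 min preincubation.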
# [3] = biological target: Glucocorticoid receptor (Homo sapiens) (UniProt P04150); assay: GR-GFP Redistribution (AID 450;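 active means compounds whose dose series gives a full or clear partial fitted curve of increased nuclear translocation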; further: potency means the concentration at half of the fitted maximal effect); details: U2OS GR-GFP nuclear translocation, laser cytometry, 2 h
# Glucocorticoid receptor (Homo sapiens), sequence (P04150 whole entry, looked up, the tested form may be a part): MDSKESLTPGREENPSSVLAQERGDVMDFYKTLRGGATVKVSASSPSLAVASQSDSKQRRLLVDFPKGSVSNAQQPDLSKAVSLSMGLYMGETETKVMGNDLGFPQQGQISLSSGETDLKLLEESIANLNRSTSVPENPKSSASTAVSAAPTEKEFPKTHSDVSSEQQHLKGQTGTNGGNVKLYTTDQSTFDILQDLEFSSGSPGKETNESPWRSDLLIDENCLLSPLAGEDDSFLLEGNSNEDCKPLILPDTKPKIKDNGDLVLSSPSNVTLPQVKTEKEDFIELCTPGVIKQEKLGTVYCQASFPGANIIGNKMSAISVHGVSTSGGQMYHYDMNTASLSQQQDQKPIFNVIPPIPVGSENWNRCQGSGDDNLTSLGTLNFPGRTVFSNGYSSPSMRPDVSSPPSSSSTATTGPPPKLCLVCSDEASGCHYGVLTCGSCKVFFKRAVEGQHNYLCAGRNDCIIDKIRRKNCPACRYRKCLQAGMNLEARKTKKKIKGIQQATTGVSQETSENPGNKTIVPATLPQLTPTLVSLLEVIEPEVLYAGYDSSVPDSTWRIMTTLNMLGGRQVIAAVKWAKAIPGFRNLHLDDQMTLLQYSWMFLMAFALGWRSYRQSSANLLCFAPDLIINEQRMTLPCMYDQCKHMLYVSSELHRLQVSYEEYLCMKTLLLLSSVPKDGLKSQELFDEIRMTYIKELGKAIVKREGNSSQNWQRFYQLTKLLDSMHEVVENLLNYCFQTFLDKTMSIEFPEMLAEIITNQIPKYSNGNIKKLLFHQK
# [4] = biological target: Glucocorticoid receptor (Homo sapiens) (UniProt P04150); assay: GR-EFC Redistribution (AID 451; calls by dose curve; further: potency means the concentration at half of the fitted maximal effect); details: CHO-K1 GR-EFC translocation, beta-gal luminescence, 2 h
# Procedure, shortened: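 Translocation of GR-ED fusion to nuclear EA restores b-gal, read by luminescence after 1 h room-temperature detection. Engineered CHO-K1 biosensor cells, 1,000/well, exposed 2 h at 37 C to titrations up to 46 uM final.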
# [5] = biological target: Cytochrome P450 2C9 (Homo sapiens) (UniProt P11712); assay: qHTS Assay for Inhibitors and Substrates of Cytochrome P450 2C9 (AID 883); further: nearly all actives have a fitted effect of over 60% in size; further: potency means the concentration at half of the fitted maximal effect
# Cytochrome P450 2C9 (Homo sapiens), sequence (P11712 whole entry, looked up): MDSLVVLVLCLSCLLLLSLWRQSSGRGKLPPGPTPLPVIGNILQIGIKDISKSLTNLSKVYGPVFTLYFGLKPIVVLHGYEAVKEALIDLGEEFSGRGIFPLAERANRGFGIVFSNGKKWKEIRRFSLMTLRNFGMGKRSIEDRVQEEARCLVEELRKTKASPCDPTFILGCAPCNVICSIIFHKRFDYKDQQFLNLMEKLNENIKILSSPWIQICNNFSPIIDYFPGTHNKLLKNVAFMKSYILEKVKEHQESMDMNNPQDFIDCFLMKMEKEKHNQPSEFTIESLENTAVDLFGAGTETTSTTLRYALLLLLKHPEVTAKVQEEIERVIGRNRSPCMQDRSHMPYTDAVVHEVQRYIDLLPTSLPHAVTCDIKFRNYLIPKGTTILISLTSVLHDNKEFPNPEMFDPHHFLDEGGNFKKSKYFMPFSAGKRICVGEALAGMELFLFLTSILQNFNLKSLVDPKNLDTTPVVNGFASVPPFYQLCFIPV
# Procedure, shortened: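 Turnover of Luciferin-H (100uM, KM) by 10nM human CYP2C9 was measured over 60 min at 37C with NADPH regeneration; inhibitors and some substrates reduce luminescence. Data normalized to sulphaphenazole 57uM.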
# [6] = biological target: Cytochrome P450 2C19 (Homo sapiens) (UniProt P33261); assay: qHTS Assay for Inhibitors and Substrates of Cytochrome P450 2C19 (AID 899); further: nearly all actives have a fitted effect of over 60% in size; further: potency means the concentration at half of the fitted maximal effect
# Cytochrome P450 2C19 (Homo sapiens), sequence (P33261 whole entry, looked up): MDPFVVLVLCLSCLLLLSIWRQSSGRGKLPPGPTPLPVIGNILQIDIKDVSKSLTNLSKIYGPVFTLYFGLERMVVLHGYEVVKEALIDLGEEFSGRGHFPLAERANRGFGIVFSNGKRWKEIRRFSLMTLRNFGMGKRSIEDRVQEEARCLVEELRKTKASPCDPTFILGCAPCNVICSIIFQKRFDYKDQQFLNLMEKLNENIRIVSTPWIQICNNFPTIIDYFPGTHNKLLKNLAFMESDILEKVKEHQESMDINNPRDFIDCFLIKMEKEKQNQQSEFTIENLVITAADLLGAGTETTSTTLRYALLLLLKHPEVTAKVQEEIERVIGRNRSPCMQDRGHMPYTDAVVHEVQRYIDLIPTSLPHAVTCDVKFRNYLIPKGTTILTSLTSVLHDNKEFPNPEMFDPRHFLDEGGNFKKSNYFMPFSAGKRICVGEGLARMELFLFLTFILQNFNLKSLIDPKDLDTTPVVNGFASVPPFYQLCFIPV
# Procedure, shortened: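 Reactions contain 5nM enzyme, 10uM Luciferin-H EGE (KM) and 50mM KPO4; compound preincubates 10 min at 37C, NADPH regeneration starts turnover for 60 min. Luminescence after detection reagent gives activity.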
# [7] = biological target: Cytochrome P450 2D6 (Homo sapiens) (UniProt P10635); assay: qHTS Assay for Inhibitors and Substrates of Cytochrome P450 2D6 (AID 891); further: nearly all actives have a fitted effect of over 60% in size; further: potency means the concentration at half of the fitted maximal effect
# Cytochrome P450 2D6 (Homo sapiens), sequence (P10635 whole entry, looked up): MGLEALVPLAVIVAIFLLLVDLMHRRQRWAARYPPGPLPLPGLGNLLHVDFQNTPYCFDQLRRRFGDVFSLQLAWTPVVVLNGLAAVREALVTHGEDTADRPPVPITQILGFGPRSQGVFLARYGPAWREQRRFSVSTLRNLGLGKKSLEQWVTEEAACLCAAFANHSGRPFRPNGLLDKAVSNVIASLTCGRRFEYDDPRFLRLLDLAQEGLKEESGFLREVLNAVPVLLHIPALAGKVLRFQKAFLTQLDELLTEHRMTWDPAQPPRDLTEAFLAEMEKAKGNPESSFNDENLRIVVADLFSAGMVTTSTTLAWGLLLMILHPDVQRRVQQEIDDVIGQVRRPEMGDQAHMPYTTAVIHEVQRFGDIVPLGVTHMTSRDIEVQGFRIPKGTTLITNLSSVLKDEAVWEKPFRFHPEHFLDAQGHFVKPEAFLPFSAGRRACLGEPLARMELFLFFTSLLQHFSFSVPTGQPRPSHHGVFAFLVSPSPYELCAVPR
# Procedure, shortened: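 Human CYP2D6 (5 nM) with 30 uM Luciferin-ME EGE (at Km) in 100 mM KPO4, compound preincubated 10 min, then NADPH regeneration system for 60 min at room temperature. Luciferin read by luminescence; normalized to 1.43 uM quinidine.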
# [8] = biological target: 3',5'-cyclic-AMP phosphodiesterase 4B (Homo sapiens) (UniProt Q07343); assay: qHTS Assay for Inhibitors of PDE-IV (AID 607; active means well fitted activation curve with a large enough effect in the main read-out, with a control signal flat, not every such curve was filed as active)
# 3',5'-cyclic-AMP phosphodiesterase 4B (Homo sapiens), sequence (Q07343 whole entry, looked up): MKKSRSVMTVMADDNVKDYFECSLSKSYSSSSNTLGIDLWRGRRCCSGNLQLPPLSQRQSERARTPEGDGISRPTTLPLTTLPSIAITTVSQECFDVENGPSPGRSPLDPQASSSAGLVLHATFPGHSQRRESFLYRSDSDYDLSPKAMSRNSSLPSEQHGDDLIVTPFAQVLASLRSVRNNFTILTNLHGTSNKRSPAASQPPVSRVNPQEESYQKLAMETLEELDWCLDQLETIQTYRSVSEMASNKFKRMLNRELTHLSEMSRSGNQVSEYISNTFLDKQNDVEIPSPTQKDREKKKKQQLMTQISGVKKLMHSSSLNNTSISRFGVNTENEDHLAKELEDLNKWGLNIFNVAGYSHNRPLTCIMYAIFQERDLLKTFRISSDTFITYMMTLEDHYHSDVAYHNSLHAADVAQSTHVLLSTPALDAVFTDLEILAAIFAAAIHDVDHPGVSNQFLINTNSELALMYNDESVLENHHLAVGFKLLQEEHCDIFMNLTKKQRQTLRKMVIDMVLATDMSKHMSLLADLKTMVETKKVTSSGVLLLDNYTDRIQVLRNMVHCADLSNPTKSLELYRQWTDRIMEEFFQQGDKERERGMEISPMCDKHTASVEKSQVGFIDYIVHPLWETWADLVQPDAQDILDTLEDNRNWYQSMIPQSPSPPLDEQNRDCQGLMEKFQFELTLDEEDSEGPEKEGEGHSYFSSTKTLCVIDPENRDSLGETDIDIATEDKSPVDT
# Procedure, shortened: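 Live HEK293 cells with a modified cyclic nucleotide-gated (CNG) channel report intracellular cAMP via membrane-potential dye fluorescence (ex 535/em 590 nm). Endogenous PDE-IV was targeted. Compounds were tested at up to 22.9 uM final; RO 20-1724 100 uM served as control.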
# [9] = biological target: Cytochrome P450 3A4 (Homo sapiens) (UniProt P08684); assay: qHTS Assay for Inhibitors and Substrates of Cytochrome P450 3A4 (AID 884); further: nearly all actives have a fitted effect of over 50% in size; further: potency means the concentration at half of the fitted maximal effect
# Cytochrome P450 3A4 (Homo sapiens), sequence (P08684 whole entry, looked up): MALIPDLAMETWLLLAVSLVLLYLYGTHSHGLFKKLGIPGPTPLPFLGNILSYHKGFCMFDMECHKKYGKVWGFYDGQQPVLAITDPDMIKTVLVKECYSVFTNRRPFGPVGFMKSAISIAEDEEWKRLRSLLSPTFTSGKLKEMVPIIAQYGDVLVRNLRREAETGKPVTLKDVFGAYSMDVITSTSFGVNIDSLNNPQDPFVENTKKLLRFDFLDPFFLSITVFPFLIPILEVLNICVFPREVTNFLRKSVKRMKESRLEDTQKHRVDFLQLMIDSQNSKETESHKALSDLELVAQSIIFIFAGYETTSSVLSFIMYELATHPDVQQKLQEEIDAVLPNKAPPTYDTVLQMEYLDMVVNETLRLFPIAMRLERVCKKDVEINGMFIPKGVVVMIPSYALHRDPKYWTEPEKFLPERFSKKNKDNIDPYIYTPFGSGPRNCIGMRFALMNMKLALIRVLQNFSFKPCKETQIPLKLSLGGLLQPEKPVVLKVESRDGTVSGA
# Procedure, shortened: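 20 nM human CYP3A4 with 25 uM Luciferin-PPXE (at KM) in 200 mM KPO4, preincubated 10 min with compound; NADPH regeneration started a 60 min RT reaction. Luciferin detected by luminescence, normalized to 57 uM ketoconazole as full inhibition.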
# [10] = Confirmation and Secondary Assay for Modulators of Hemoglobin Beta Chain Splicing at IVS2 654 locus (AID 910);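 further: HeLa cells stably carrying EGFP split by mutant beta-globin IVS2-654 intron; per-well total GFP intensity by laser scanning cytometry after 2-day treatment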
# Procedure, shortened: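 Readout: per-well total peak green fluorescence (488 nm ex, 500–520 nm em) from objects 5–250 µm, reflecting correct splicing of an EGFP-654 reporter. Compounds were applied for 2 days at 37 °C to overnight-plated HeLa EGFP-654 cells; controls were DMSO and 500 nM IVS2-654 PNA.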
# [11] = Confirmation and Secondary Assay for Modulators of Hemoglobin Beta Chain Splicing at IVS2 705 locus (AID 930);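 further: HeLa cells stably expressing the EGFP-705 splicing reporter; series mostly up to about 46 µM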
# Procedure, shortened: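 HeLa cells stably carrying EGFP interrupted by mutant beta-globin IVS2-705 intron (CMV-driven) were seeded at 500 cells/well, treated next day with compound for 2 days at 37C; corrected splicing restores EGFP, read as total peak GFP intensity per well.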
# [12] = biological target: Cytochrome P450 3A4 (Homo sapiens) (UniProt P08684); assay: qHTS Assay for Activators of Cytochrome P450 3A4 (AID 885); further: nearly all actives have a fitted effect of over 65% in size
# Procedure, shortened: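 Quantitative HTS format: compounds preincubated with 20nM human CYP3A4 and Luciferin-PPXE substrate at KM, reaction started by NADPH regeneration, stopped after 60 min, luciferase luminescence read 20 min later.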
# [13] = biological target: Ubiquitin carboxyl-terminal hydrolase 1 (Homo sapiens) (UniProt O94782); assay: Inhibitors of USP1/UAF1: Pilot qHTS (AID 504865);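 further: rhodamine fluorescence freed from ubiquitin-rhodamine substrate followed over time; top concentration of the series differs between compounds; nearly all actives have a fitted effect of over 35% in size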
# Ubiquitin carboxyl-terminal hydrolase 1 (Homo sapiens), sequence (O94782 whole entry, looked up): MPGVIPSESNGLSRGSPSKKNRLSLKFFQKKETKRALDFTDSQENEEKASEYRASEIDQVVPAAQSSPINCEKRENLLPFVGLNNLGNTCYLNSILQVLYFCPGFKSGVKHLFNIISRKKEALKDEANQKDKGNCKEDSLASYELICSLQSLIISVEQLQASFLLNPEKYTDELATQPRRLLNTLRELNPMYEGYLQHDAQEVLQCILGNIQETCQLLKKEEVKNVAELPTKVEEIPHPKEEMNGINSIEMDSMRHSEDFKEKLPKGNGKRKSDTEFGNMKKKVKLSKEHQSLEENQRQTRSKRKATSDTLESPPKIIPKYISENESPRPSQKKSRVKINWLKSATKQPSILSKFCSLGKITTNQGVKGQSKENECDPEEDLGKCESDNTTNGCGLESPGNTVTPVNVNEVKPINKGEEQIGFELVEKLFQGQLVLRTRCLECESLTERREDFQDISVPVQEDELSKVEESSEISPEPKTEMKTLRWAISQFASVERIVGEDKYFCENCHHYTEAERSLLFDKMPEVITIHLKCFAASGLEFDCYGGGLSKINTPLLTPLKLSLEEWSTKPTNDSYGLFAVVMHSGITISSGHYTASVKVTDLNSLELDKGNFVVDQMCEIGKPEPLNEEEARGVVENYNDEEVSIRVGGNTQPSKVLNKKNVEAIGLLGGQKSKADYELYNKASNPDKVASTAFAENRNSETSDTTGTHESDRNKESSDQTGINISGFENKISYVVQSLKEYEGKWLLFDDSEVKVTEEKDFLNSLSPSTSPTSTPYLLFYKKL
# Procedure, shortened: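 Deubiquitinase activity followed as kinetic rhodamine fluorescence release from 150 nM Ub-Rho. 1 nM USP1/UAF1 with compound, after 15 min room-temperature preincubation, in HEPES pH 7.8 buffer containing TCEP, EDTA, BSA and Tween-20.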
# [14] = biological target: DNA dC->dU-editing enzyme APOBEC-3G (Homo sapiens) (UniProt Q9HC16); assay: qHTS for inhibitors of Vif-A3G interactions: Validation (AID 588379)
# Procedure, shortened: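 HeLa cells stably expressing Vif and A3G-eYFP, 700 cells/well, incubated overnight at 37 deg C, then exposed to compound overnight at 37 deg C. Inhibition of Vif-mediated degradation read as increased yellow fluorescence (Ex 488/Em 500-530) by laser-scanning cytometry.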
structure (smiles),measurement,setting,value
O=P(c1ccccc1)(c1ccccc1)N1CC2(CC2)CC(O)(c2ccccc2)C1 (configuration not stated),Potency,[1],inactive
same,outcome,[2],inactive
C=CCCN1C[C@@H]2C[C@H](C1)c1cccc(=O)n1C2,Potency,[1],inactive
same,Potency,[3],> 46 µM
same,Potency,[4],> 46 µM
same,outcome,[2],inactive
same,Potency,[5],inactive
same,Potency,[6],inactive
CC(C)[C@H]1C(=O)N2CCC[C@@H]2[C@]2(O)O[C@@](NC(=O)[C@H]3C=C4c5cccc6[nH]cc(c56)C[C@H]4N(C)C3)(C(C)C)C(=O)N12,Potency,[1],31.6 µM (active)
same,Potency,[3],> 46 µM
same,Potency,[4],> 46 µM
same,Potency,[7],inactive
CC[C@H]1CN2CC[C@@H]1C[C@@H]2[C@H](O)c1ccnc2ccccc12,Potency,[1],inactive
same,Potency,[3],> 46 µM
same,Potency,[4],> 46 µM
same,outcome,[2],inactive
same,outcome,[8],inactive
same,Potency,[5],inactive
same,Potency,[6],inactive
COc1ccc2c(c1O)-c1c(OC)c(OC)cc3c1[C@@H](C2)N(C)CC3,Potency,[1],15.8 µM (active)
same,Potency,[3],> 46 µM
same,Potency,[4],> 46 µM
same,Potency,[5],inactive
same,Potency,[9],inactive
same,Potency,[6],inactive
same,Potency,[10],inactive
same,outcome,[11],inactive
C=C(CC1(C(C)NP(=O)(c2ccccc2)c2ccccc2)CC1)c1ccccc1 (configuration not stated),Potency,[1],15.8 µM (active)
same,outcome,[2],inactive
same,Potency,[5],7.94 µM (active)
same,Potency,[9],3.98 µM (active)
same,Potency,[12],inactive
CN(CCc1ccc(Cl)c(Cl)c1)[C@H]1CCCC[C@H]1N1CCCC1,Potency,[1],31.6 µM (active)
same,Potency,[4],> 46 µM
same,outcome,[2],inactive
same,Potency,[7],0.0063 µM (active)
same,Potency,[13],inactive
same,outcome,[14],inactive
COC(=O)C1(C)C=C2C(=C(C)C(=O)C2C)CN1 (configuration not stated),Potency,[1],31.6 µM (active)
same,outcome,[2],inactive
same,outcome,[8],inactive
COc1cc2c(cc1OC)[C@]13CCN4CC5=CCO[C@@H]6CC(=O)N2[C@@H]1[C@H]6[C@@H]5C[C@H]43,Potency,[1],inactive
same,outcome,[2],inactive
same,Potency,[5],inactive
same,Potency,[7],inactive
same,Potency,[6],inactive
C/C=C1\C[C@H](C)[C@](O)(CO)C(=O)OCC2=CCN3CC[C@@H](OC1=O)[C@@H]23,Potency,[1],inactive
same,Potency,[3],> 46 µM
same,Potency,[4],> 46 µM
same,outcome,[2],inactive
same,Potency,[5],inactive
same,Potency,[6],inactive
CC(C)(C)[C@@]1(O)C[C@@H]2OC(=O)C[C@@]23C(=O)O[C@H]2OC(=O)[C@@H](O)[C@]231,Potency,[1],inactive
same,Potency,[3],> 46 µM
same,Potency,[4],> 46 µM
same,outcome,[2],inactive
same,outcome,[8],inactive
same,Potency,[5],inactive
same,Potency,[6],inactive
O=C(O)[C@@H]1C[C@H]1[C@@H](NP(=O)(c1ccccc1)c1ccccc1)c1ccccc1,Potency,[1],inactive
same,outcome,[2],inactive
same,outcome,[8],inactive
C[C@H]1CC[C@]2(NC1)O[C@@H]1C[C@@H]3[C@@H]4CC=C5C[C@H](O)CC[C@@]5(C)[C@H]4CC[C@@]3(C)[C@H]1[C@@H]2C,Potency,[1],inactive
same,Potency,[3],> 46 µM
same,Potency,[4],> 46 µM
same,outcome,[2],inactive
same,Potency,[5],inactive
same,Potency,[6],inactive
CCN1C[C@@]2(C)CC[C@H](O)[C@@]34[C@@H]5C[C@H]6[C@H](O)[C@@H]5[C@](O)(C[C@@H]6OC)[C@H](C[C@@H]23)[C@H]14,Potency,[1],inactive
same,Potency,[3],> 46 µM
same,Potency,[4],> 46 µM
same,outcome,[2],inactive
same,Potency,[5],inactive
same,Potency,[6],inactive
CC(C)[C@]1(NC(=O)[C@H]2C=C3c4cccc5[nH]cc(c45)C[C@H]3N(C)C2)O[C@@]2(O)[C@H]3CCCN3C(=O)[C@H](Cc3ccccc3)N2C1=O,Potency,[1],31.6 µM (active)
same,Potency,[3],> 46 µM
same,Potency,[4],> 46 µM
same,Potency,[7],inactive
same,Potency,[6],2 µM (active)
CN[C@H]1[C@H]2[C@H]3CCN2C[C@@H]1O3,Potency,[1],inactive
same,Potency,[4],> 46 µM
same,outcome,[2],inactive
same,Potency,[5],inactive
same,Potency,[7],inactive
same,Potency,[6],inactive
C[C@H]1CCCC=CC2C[C@H](O)C[C@@H]2[C@H](O)/C=C\C(=O)O1 (some centres not stated),Potency,[1],15.8 µM (active)
same,Potency,[3],> 46 µM
same,Potency,[4],> 46 µM
same,outcome,[2],inactive
same,outcome,[8],inactive
same,Potency,[12],inactive
C=C[C@@H]1CN2CC[C@H]1C[C@H]2[C@@H](O)c1ccnc2ccccc12,Potency,[1],inactive
same,Potency,[3],> 46 µM
same,Potency,[4],> 46 µM
same,outcome,[2],inactive
same,Potency,[5],inactive
same,Potency,[7],0.1 µM (active)
same,Potency,[6],inactive
C[C@H]1C(=O)O[C@H]2CCN3CC=C(COC(=O)[C@](C)(O)[C@@]1(C)O)[C@H]23,Potency,[1],inactive
same,Potency,[3],> 46 µM
same,Potency,[4],> 46 µM
same,outcome,[2],inactive
same,Potency,[5],inactive
same,Potency,[7],inactive
same,Potency,[6],inactive
CC[C@@]12CCCN3CC[C@@]4(c5ccc(OC)c(O)c5N(C(C)=O)[C@H]4CC1)[C@H]32,Potency,[1],inactive
same,Potency,[3],> 46 µM
same,Potency,[4],> 46 µM
same,outcome,[2],inactive
same,outcome,[8],inactive
same,Potency,[5],inactive
same,Potency,[6],0.794 µM (active)
